This is an account of results in PubChem BioAssay AID2650 (Broad Institute, 2010).

In all, about 320,000 compounds went through this assay and about 320 (0.1%) were called active. The full list was thinned out, with actives kept by preference. Values without a mark were called inactive.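 Rule for the calls: active = more than half of replicates show inhibition above 20%; inconclusive = some but at most half of replicates above 20% inhibition; inactive = no replicate shows inhibition above 20%.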

The assay deals with Glycogen synthase kinase-3 alpha (Homo sapiens) (UniProt P49840). Nature of the assay: blockers of GSK3A enzyme activity – biochemical, luminescence, cell-free homogeneous, HTS, primary screen (AID 2650).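 Note: GST-tagged GSK-3 alpha with peptide substrate and 25 µM ATP; 0% = DMSO neutral wells and 100% = GW8510 positive control wells.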 Particulars: GSK-3 alpha kinase, ADP-Glo luminescence, 60 min; at 10 µM; active compounds read high. Background: ADP-Glo first removes unused ATP, then detects ADP through luciferase.
Glycogen synthase kinase-3 alpha (Homo sapiens), sequence (P49840 whole entry, looked up): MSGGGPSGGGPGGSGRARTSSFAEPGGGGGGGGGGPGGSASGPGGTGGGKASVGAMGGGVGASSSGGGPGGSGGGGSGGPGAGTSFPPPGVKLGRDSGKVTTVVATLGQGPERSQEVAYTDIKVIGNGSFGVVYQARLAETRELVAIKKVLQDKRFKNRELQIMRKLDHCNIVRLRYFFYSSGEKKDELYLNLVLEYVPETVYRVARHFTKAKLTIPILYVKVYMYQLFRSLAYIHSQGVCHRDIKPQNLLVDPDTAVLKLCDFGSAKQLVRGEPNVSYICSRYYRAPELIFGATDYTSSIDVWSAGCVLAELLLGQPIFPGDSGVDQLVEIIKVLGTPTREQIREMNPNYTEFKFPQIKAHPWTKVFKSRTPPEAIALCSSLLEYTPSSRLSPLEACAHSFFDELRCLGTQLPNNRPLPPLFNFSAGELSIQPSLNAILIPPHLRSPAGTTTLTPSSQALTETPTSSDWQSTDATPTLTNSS
In the case of `CCn1cc(S(=O)(=O)c2cccc(C)c2)c(=O)c2cc(F)c(N3CCN(C)CC3)cc21`, the inhibition is -1.82%.
For `Cc1cc(C)nc(NS(=O)(=O)c2ccc(N3C(=O)C4CCCCC4C3=O)cc2)n1` (centres undefined), the inhibition is 1.53%.
To `CC1CC(=NNC(=O)C2COc3ccccc3O2)CC(C)(C)C1` (centres undefined) belongs 0.373%; to `Cc1noc(C)c1NC(=O)Nc1cccc2c1O[C@H](CN(C)C(=O)Nc1ccccc1)[C@@H](C)CN([C@H](C)CO)C2=O`, -4.19%.
To `N#CCc1c(C#N)c(N)nc(N2CCCC2)c1C#N` belongs 5.31%; to `NC1=NC[C@@H](Cc2ccc(O)cc2)N1CC1CCCCC1`, 1.17%; to `CCOc1ccc(CN2CCN(Cc3ccc(C)o3)CC2CCO)cc1` (centres undefined), -3.68%.
To `CC(C)(C)c1cc(CN2CCN(CCC#N)CC2)cc(C(C)(C)C)c1O` belongs -0.131%.
`C=CCC[C@H](Cc1ccc(F)cc1)C(=O)OC[C@@H](NC(=O)[C@@H](CC=C)CC(=O)N[C@H](CO)Cc1ccccc1)C(C)(C)C`: the inhibition is -1.79%.
To `Cc1noc(COc2ccccc2OCc2onc(C)c2Cl)c1Cl` belongs -1.26%.
To `CC(=O)c1cnc(SCC(=O)O)nc1C` belongs -1.4%; to `O=C(O)C1CCCN(CCC=C(c2ccccc2)c2ccccc2)C1` (centres undefined), -1.79%.
Turning to `CN(CC1CCCN(CCc2cccc(C(F)(F)F)c2)C1)C(=O)c1ccc2nc[nH]c2c1` (centres undefined), the inhibition was 2.9%.
With `Cc1cccc(C)c1NC(=O)CS(=O)CC(=O)N1CCN(c2ccccc2)CC1` (centres undefined) the figure was -1.33%; with `Cc1cc2cc3c(cc2nc1SCC(=O)Nc1c(C)cccc1C)CCC3`, -3.92%; with `OCCC1CN(Cc2ccccc2-c2ccco2)CCN1Cc1ccsc1` (centres undefined), -0.178%.
For `CC1(C)Cc2nc3sc4c(SCC(=O)NC(c5ccccc5)c5ccccc5)ncnc4c3cc2CO1`, the inhibition was 19.1%.
To `O=C(CN1CCC(O)(c2cccc(C(F)(F)F)c2)CC1)NCCc1ccccc1` belongs -1.83%.
To `CCN(CC)CCCNC(=O)CCn1nc(-c2ccc(Cl)cc2)ccc1=O` belongs -1.8%; to `O=C(Nc1ccccn1)C1CCN(S(=O)(=O)c2ccccc2)CC1`, 3.28%.
In the case of `Cc1noc(/C=C/c2ccco2)c1S(=O)(=O)N1CCC(C(=O)N2CCc3ccccc32)CC1`, the inhibition was -1.67%.
With `COc1cccc(CNC(=O)C2CCCN(c3ncnc4c3nc3n4CCCCC3)C2)c1` (centres undefined) the figure was 0.554%; with `CCNc1nc(N)nc(Oc2ccc(OCC)nn2)n1`, 3.16%; with `CC1CN(c2nc(Nc3ccccc3)nc(N)c2[N+](=O)[O-])CC(C)O1` (centres undefined), 38.9%.
Take `Brc1ccc(/C=N/N2CCN(C3c4ccccc4-c4ccccc43)CC2)s1`: the inhibition was -1%.
With `COc1ccc(Cn2c(O)c(/C=C3/C=CC=N3)c(=O)[nH]c2=O)cc1` the figure was 0.739%; with `C=CCNc1nc(N)c([N+](=O)[O-])c(NC2CCCCC2)n1`, 0.434%.
With `COc1ccc(C(=O)NCc2ccccc2C)cc1S(=O)(=O)NC1CCCC1` the figure was -2.96%; with `COCCNc1nc(N)c([N+](=O)[O-])c(NCCO)n1`, 53.1% (active).
With `COc1ccc(NC(=O)CN2C(=O)COc3ccc(S(=O)(=O)N4CCOCC4)cc32)c(OC)c1` the figure was -0.917%.
As for `O=S(=O)(NC1CC2CCC1C2)c1ccc(Cl)cc1` (centres undefined), the inhibition is -0.939%.
With `CCCC1NC(=S)NC(C)=C1C(C)=O` (centres undefined) the figure was -1.05%; with `COC(=O)c1cc(CNC(=O)CC(C)c2ccccc2)ccc1OC` (centres undefined), -0.449%.
To `CCCn1c(N)c(N(CCOC)C(=O)C2CCCC2)c(=O)[nH]c1=O` belongs -0.139%.
With `Cc1cccn2c(=O)nc(SCC(=O)NCc3ccccc3Cl)nc12` the figure was -2.07%.
As for `COc1ccc(S(=O)(=O)N(C)C[C@H]2Oc3c(NC(=O)Nc4ccc5c(c4)OCO5)cccc3C(=O)N([C@H](C)CO)C[C@@H]2C)cc1`, the inhibition is -2.73%.
To `O=C(CN1CCN(c2ccc(O)cc2)CC1)NC1CCCc2ccccc21` (centres undefined) belongs -2.3%; to `CCCCN(CC)CCNC(=O)c1[nH]c(C)c(C(C)=O)c1C`, 1.47%; to `COc1ccc(/C=C/C(=O)OCC(=O)NC2CCCCCC2)cc1OC`, -0.779%.
With `O=C(c1ccncc1)N1CCN(S(=O)(=O)c2cc(C(F)(F)F)cc(C(F)(F)F)c2)CC1` the figure was -4.58%; with `CC(=O)N1CCc2cc(S(=O)(=O)NC3CCCCC3)ccc21`, 1.13%.
With `OCCCNc1nc(-c2ccccc2)c2cc(Cl)ccc2n1` the figure was 1.49%; with `CCOc1ccc(CCNC(=O)C(CC)n2nc(C)n3c(cc4sccc43)c2=O)cc1OCC` (centres undefined), 8.43%.
Regarding `COc1ccc2nc3n(c(=O)c2c1)-c1ccc(Cl)cc1C(=O)NC3Cc1ccccc1` (centres undefined), the inhibition was -2.35%.
With `OC(COCC1COc2ccccc2O1)CN1CCN(c2ccc(F)cc2)CC1` (centres undefined) the figure was -3.09%; with `Cc1ccc(CNCc2ccc3c(c2)OCO3)c(C)c1`, -0.957%; with `O=C(Nc1ccc(Cl)c(Cl)c1)N1CC=C(c2ccccc2)CC1`, -0.494%.
To `CS(=O)(=O)N(CC(=O)NC1CCCC1)Cc1ccc(F)cc1` belongs 10.3%; to `CCCN1C2=C(C(=O)CCC2)C(c2ccc(O)c(Br)c2)C2=C1CCCC2=O`, 0.35%; to `CC(C)(C)NS(=O)(=O)NC(=O)C1=C(N2CCCC2)COC1=O`, -2.51%.
As to `Cc1cc(/C=N/Nc2ccc([N+](=O)[O-])cn2)c(C)n1-c1cccc(C(=O)O)c1`, the inhibition was 26.6%.
As for `COc1ccc2c(c1)O/C(=C\c1ccccc1O)C2=O`, the inhibition is -3.6%.
With `CC(C)n1cnc2c(Nc3cccc(Cl)c3)nc(N(CCO)CCCO)nc21` the figure was 9.71%; with `CCCc1cc(=O)[nH]c(SCC(=O)Nc2ccc(S(=O)(=O)N3CCCC3)cc2)n1`, -3.71%.

One may read the inhibition as the relative decrease from the control value, in per cent.
